Assays:
Assay in all cases: log2 ratio of Biotin-Ahx-Ub-VS probe labelling (compound/DMSO); higher = less target engagement, active = hit call of the paper (q ≤ 0.05, log2 ratio ≤ -1)
Details in all cases: treatment time: 3 h
[1] = compound: CCC1N(CCc2sccc12)C(=O)CCl
Method in brief: (§1)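 HEK293T lysate (495 µg per sample, in Tris/CHAPS/IGEPAL buffer with protease inhibitors) was exposed in triplicate to compound at 50 or 200 µM, or to DMSO, for 3 h, then to Biotin-Ahx-Ub-VS (0.5 µM final) for 1 h. The labelled DUBs were enriched on NeutrAvidin, digested with LysC and trypsin, and analysed by diaPASEF LC-MS/MS. Average base-two log ratios of compound over DMSO came from median-normalised label-free quantities by unpaired t-test. Only proteins with at least 2 unique peptides were used.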

[2] = compound: CN1c2ccccc2C(CS1(=O)=O)NC(=O)CCl
Method in brief: as §1

[3] = compound: Cl.ClCC(=O)N1CCc2ncncc2C1
Method in brief: as §1

[4] = compound: Cl.Cn1ncc2C(CCCc12)NC(=O)CCl
Method in brief: as §1

[5] = compound: ClCC(=O)NC1CCOc2ccccc12
Method in brief: as §1

[6] = compound: ClCC(=O)NC1CCCc2ccccc12
Method in brief: (§2)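 HEK293T lysate (495 µg per sample, in Tris/CHAPS/IGEPAL buffer with protease inhibitors) was treated in triplicate with compound over a concentration series or DMSO for 3 h, then with Biotin-Ahx-Ub-VS (0.5 µM final) for 1 h. Labelled DUBs were NeutrAvidin-enriched, digested with LysC and trypsin, and run by diaPASEF LC-MS/MS. Spectronaut label-free protein quantities were global-median-normalised. Values are average log2 ratios compound/DMSO from an unpaired t-test, using proteins with ≥2 unique peptides.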

[7] = compound: ClCC(=O)N[C@@H]1CCCc2ccccc12
Method in brief: as §2

[8] = compound: ClCC(=O)N[C@H]1CCCc2ccccc12
Method in brief: as §2

[9] = compound: CCC1N(CCc2cc(OC)c(Cl)cc12)C(=O)CCl
Method in brief: as §1

[10] = compound: CCCC1N(CCc2cc(OC)c(OC)cc12)C(=O)CCl
Method in brief: as §1

[11] = compound: CN(Cc1cccc(Br)c1)C(=O)CCl
Method in brief: as §1

[12] = compound: CN(Cc1ccccc1)C(=O)CCl
Method in brief: as §1

[13] = compound: COc1ccc(CN(C)C(=O)CCl)cc1
Method in brief: as §1

[14] = compound: COc1cccc(CN(CCCc2ccccc2)C(=O)CCl)c1
Method in brief: as §1

[15] = compound: ClCC(=O)N1CCc2cc(Cl)c(Cl)cc2C1
Method in brief: as §1

[16] = compound: ClCC(=O)N1CCc2nc(ncc2C1)-c1ccccc1
Method in brief: as §1

[17] = compound: ClCC(=O)N1CCc2nocc2C1
Method in brief: as §1

[18] = compound: ClCC(=O)N1CCc2scc(Br)c2C1
Method in brief: as §1

[19] = compound: ClCC(=O)NC(C1CCCC1)c1cccs1
Method in brief: as §1

Measured: log2 ratio of Biotin-Ahx-Ub-VS probe labelling

OTUB1 (UniProt Q96FW1)
UniProt Q96FW1, sequence (Q96FW1 whole entry): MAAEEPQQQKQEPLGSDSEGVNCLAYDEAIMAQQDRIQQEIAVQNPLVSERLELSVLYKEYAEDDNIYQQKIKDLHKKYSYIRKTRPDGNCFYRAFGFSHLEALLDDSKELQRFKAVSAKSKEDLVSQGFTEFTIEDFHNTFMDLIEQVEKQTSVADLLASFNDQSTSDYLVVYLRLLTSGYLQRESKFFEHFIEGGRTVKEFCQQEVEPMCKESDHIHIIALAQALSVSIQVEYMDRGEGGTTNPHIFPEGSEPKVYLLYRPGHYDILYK
inactive: [1]; compound concentration: 50uM -0.117 | [1]; compound concentration: 200uM -0.154 | [2]; compound concentration: 50uM -0.275 | [2]; compound concentration: 200uM -0.196 | [3]; compound concentration: 50uM -0.211 | [3]; compound concentration: 200uM -0.426 | [4]; compound concentration: 50uM 0.106 | [4]; compound concentration: 200uM -0.247 | [5]; compound concentration: 50uM -0.281 | [5]; compound concentration: 200uM -0.037 | [6]; compound concentration: 0.78uM -0.196 | [6]; compound concentration: 1.56uM -0.0742 | [6]; compound concentration: 3.13uM -0.226 | [6]; compound concentration: 6.25uM -0.309 | [6]; compound concentration: 12.5uM -0.314 | [6]; compound concentration: 25uM -0.147 | [6]; compound concentration: 50uM -0.404 | [6]; compound concentration: 100uM -0.172 | [6]; compound concentration: 200uM -0.492 | [7]; compound concentration: 0.78uM 0.0648 | [7]; compound concentration: 1.56uM -0.00906 | [7]; compound concentration: 3.13uM -0.216 | [7]; compound concentration: 6.25uM -0.197 | [7]; compound concentration: 12.5uM -0.122 | [7]; compound concentration: 25uM -0.199 | [7]; compound concentration: 50uM -0.236 | [7]; compound concentration: 100uM -0.0374 | [7]; compound concentration: 200uM -0.142 | [8]; compound concentration: 0.78uM -0.244 | [8]; compound concentration: 1.56uM -0.103 | [8]; compound concentration: 3.13uM -0.28 | [8]; compound concentration: 6.25uM -0.301 | [8]; compound concentration: 12.5uM -0.188 | [8]; compound concentration: 25uM -0.119 | [8]; compound concentration: 50uM -0.16 | [8]; compound concentration: 100uM -0.00187 | [8]; compound concentration: 200uM -0.123 | [9]; compound concentration: 50uM 0.198 | [9]; compound concentration: 200uM -0.422 | [10]; compound concentration: 50uM -0.107 | [10]; compound concentration: 200uM -0.0707 | [11]; compound concentration: 50uM 0.0635 | [11]; compound concentration: 200uM 0.0164 | [12]; compound concentration: 50uM -0.0602 | [12]; compound concentration: 200uM -0.159 | [13]; compound concentration: 50uM -0.0667 | [13]; compound concentration: 200uM -0.232 | [14]; compound concentration: 50uM -0.125 | [14]; compound concentration: 200uM -0.389 | [15]; compound concentration: 50uM 0.182 | [15]; compound concentration: 200uM -0.161 | [16]; compound concentration: 50uM -0.0139 | [16]; compound concentration: 200uM -0.309 | [17]; compound concentration: 50uM -0.139 | [17]; compound concentration: 200uM -0.129 | [18]; compound concentration: 50uM 0.0181 | [18]; compound concentration: 200uM -0.0887 | [19]; compound concentration: 50uM 0.00867 | [19]; compound concentration: 200uM -0.00015

UCHL1 (UniProt P09936)
UniProt P09936, sequence (P09936 whole entry, looked up): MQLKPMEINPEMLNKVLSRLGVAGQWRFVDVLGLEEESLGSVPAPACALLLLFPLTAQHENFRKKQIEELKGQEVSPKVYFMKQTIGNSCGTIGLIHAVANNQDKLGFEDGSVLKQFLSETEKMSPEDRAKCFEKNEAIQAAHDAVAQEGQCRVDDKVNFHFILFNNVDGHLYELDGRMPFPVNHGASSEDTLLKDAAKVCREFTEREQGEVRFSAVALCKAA
inactive: [1]; compound concentration: 50uM -0.0927 | [1]; compound concentration: 200uM 0.068 | [2]; compound concentration: 50uM -0.207 | [2]; compound concentration: 200uM -0.242 | [3]; compound concentration: 50uM -0.16 | [3]; compound concentration: 200uM -0.504 | [4]; compound concentration: 50uM -0.114 | [4]; compound concentration: 200uM 0.145 | [5]; compound concentration: 50uM 0.105 | [5]; compound concentration: 200uM 0.0647 | [6]; compound concentration: 0.78uM -0.218 | [6]; compound concentration: 1.56uM -0.0576 | [6]; compound concentration: 3.13uM -0.283 | [6]; compound concentration: 6.25uM -0.158 | [6]; compound concentration: 12.5uM -0.19 | [6]; compound concentration: 25uM -0.341 | [6]; compound concentration: 50uM -0.22 | [6]; compound concentration: 100uM -0.163 | [6]; compound concentration: 200uM -0.254 | [7]; compound concentration: 0.78uM -0.29 | [7]; compound concentration: 1.56uM -0.214 | [7]; compound concentration: 3.13uM -0.161 | [7]; compound concentration: 6.25uM -0.154 | [7]; compound concentration: 12.5uM -0.211 | [7]; compound concentration: 25uM -0.116 | [7]; compound concentration: 50uM -0.259 | [7]; compound concentration: 100uM -0.155 | [7]; compound concentration: 200uM -0.0847 | [8]; compound concentration: 0.78uM -0.211 | [8]; compound concentration: 1.56uM -0.304 | [8]; compound concentration: 3.13uM -0.239 | [8]; compound concentration: 6.25uM -0.187 | [8]; compound concentration: 12.5uM -0.239 | [8]; compound concentration: 25uM -0.196 | [8]; compound concentration: 50uM -0.16 | [8]; compound concentration: 100uM -0.204 | [8]; compound concentration: 200uM -0.267 | [9]; compound concentration: 50uM 0.0838 | [9]; compound concentration: 200uM 0.00983 | [10]; compound concentration: 50uM -0.262 | [10]; compound concentration: 200uM -0.45 | [11]; compound concentration: 50uM -0.0723 | [11]; compound concentration: 200uM 0.424 | [12]; compound concentration: 50uM -0.373 | [12]; compound concentration: 200uM -0.192 | [13]; compound concentration: 50uM -0.293 | [13]; compound concentration: 200uM 0.0271 | [14]; compound concentration: 50uM 0.0165 | [14]; compound concentration: 200uM 0.0676 | [15]; compound concentration: 50uM 0.153 | [15]; compound concentration: 200uM -0.0523 | [16]; compound concentration: 50uM 0.109 | [16]; compound concentration: 200uM -0.0372 | [17]; compound concentration: 50uM -0.379 | [17]; compound concentration: 200uM -0.3 | [18]; compound concentration: 50uM -0.0189 | [18]; compound concentration: 200uM -0.0895 | [19]; compound concentration: 50uM -0.0993 | [19]; compound concentration: 200uM -0.00199

USP48 (UniProt Q86UV5)
UniProt Q86UV5, sequence (Q86UV5 whole entry): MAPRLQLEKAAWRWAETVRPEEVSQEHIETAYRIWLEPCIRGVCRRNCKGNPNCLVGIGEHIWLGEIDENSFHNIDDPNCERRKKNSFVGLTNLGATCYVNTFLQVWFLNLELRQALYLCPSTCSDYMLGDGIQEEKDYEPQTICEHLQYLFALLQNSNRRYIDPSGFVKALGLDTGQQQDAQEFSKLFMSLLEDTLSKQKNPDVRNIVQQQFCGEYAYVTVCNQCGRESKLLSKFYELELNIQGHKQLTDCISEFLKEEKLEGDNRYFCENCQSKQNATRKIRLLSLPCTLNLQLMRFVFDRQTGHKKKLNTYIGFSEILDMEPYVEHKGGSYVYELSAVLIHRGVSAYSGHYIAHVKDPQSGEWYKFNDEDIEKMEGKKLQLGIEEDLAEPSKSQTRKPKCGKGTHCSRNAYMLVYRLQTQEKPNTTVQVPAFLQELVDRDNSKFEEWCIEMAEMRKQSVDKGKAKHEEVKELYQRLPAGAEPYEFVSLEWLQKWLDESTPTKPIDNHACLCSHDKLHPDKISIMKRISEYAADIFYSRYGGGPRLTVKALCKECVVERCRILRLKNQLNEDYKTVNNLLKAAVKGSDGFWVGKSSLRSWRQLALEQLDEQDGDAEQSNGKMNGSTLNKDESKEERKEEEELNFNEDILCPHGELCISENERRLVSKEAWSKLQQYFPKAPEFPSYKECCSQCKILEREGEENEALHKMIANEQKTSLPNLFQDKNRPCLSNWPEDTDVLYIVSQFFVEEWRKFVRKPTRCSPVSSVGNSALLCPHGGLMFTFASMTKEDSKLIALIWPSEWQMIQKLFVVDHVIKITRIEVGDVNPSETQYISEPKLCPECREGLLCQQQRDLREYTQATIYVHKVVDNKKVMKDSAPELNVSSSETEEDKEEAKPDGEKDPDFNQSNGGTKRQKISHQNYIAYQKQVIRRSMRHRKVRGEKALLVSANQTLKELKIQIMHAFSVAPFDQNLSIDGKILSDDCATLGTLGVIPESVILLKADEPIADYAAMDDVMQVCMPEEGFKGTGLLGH
inactive: [1]; compound concentration: 50uM 0.0438 | [1]; compound concentration: 200uM -0.229 | [2]; compound concentration: 50uM -0.0584 | [2]; compound concentration: 200uM -0.173 | [3]; compound concentration: 50uM 0.0472 | [3]; compound concentration: 200uM -0.0578 | [4]; compound concentration: 50uM 0.11 | [4]; compound concentration: 200uM -0.141 | [5]; compound concentration: 50uM -0.181 | [5]; compound concentration: 200uM 0.181 | [6]; compound concentration: 0.78uM -0.207 | [6]; compound concentration: 1.56uM -0.126 | [6]; compound concentration: 3.13uM -0.133 | [6]; compound concentration: 6.25uM -0.353 | [6]; compound concentration: 12.5uM -0.196 | [6]; compound concentration: 25uM -0.157 | [6]; compound concentration: 50uM -0.212 | [6]; compound concentration: 100uM -0.103 | [6]; compound concentration: 200uM -0.378 | [7]; compound concentration: 0.78uM -0.118 | [7]; compound concentration: 1.56uM 0.0156 | [7]; compound concentration: 3.13uM -0.424 | [7]; compound concentration: 6.25uM -0.193 | [7]; compound concentration: 12.5uM -0.0735 | [7]; compound concentration: 25uM -0.174 | [7]; compound concentration: 50uM -0.19 | [7]; compound concentration: 100uM -0.106 | [7]; compound concentration: 200uM -0.351 | [8]; compound concentration: 0.78uM -0.189 | [8]; compound concentration: 1.56uM -0.192 | [8]; compound concentration: 3.13uM -0.141 | [8]; compound concentration: 6.25uM -0.00525 | [8]; compound concentration: 12.5uM -0.0911 | [8]; compound concentration: 25uM -0.00111 | [8]; compound concentration: 50uM -0.0046 | [8]; compound concentration: 100uM -0.171 | [8]; compound concentration: 200uM -0.203 | [9]; compound concentration: 50uM -0.171 | [9]; compound concentration: 200uM -0.314 | [10]; compound concentration: 50uM -0.217 | [10]; compound concentration: 200uM -0.148 | [11]; compound concentration: 50uM -0.101 | [11]; compound concentration: 200uM -0.603 | [12]; compound concentration: 50uM -0.0688 | [12]; compound concentration: 200uM -0.18 | [13]; compound concentration: 50uM -0.0647 | [13]; compound concentration: 200uM -0.237 | [14]; compound concentration: 50uM -0.0292 | [14]; compound concentration: 200uM -0.259 | [15]; compound concentration: 50uM -0.214 | [15]; compound concentration: 200uM -0.0205 | [16]; compound concentration: 50uM -0.173 | [16]; compound concentration: 200uM -0.226 | [17]; compound concentration: 50uM -0.112 | [17]; compound concentration: 200uM -0.324 | [18]; compound concentration: 50uM -0.161 | [18]; compound concentration: 200uM -0.327 | [19]; compound concentration: 50uM -0.234 | [19]; compound concentration: 200uM -0.00963

— the supplement of paper PMC11732987, “Enantioselective OTUD7B fragment discovery through chemoproteomics screening and high-throughput optimisation” (Communications Chemistry, 2025)
